56 compounds from ChEMBL document CHEMBL3988442, “University of Dundee, Small-Polar-MMV Screening Library” (2021) can be followed below.

Hit rate of the full screen: of about 66,000 compounds, about 960 (1.5%) showed an effect of 50% or more. The sample as a whole holds a higher share of strong results than the screen did.

The assay relates to Trypanosoma brucei. Briefly: Trypanosoma brucei 72 hour study. It is filed as functional, organism-based. Set-up: scale not given: in the data most compounds retested in dose-response had high values.

For `CCN(CC)C1COc2c(cc(Br)c(C)c2C)C1=O` (stereo unspecified), the “Percent Effect” value (30.3 µM, […]) is -8.815%. Turning to `Cl.c1cncc(CNc2cncc(C3CCCN3)n2)c1` (stereo unspecified), where the note is “30.3 µM, […]”, the “Percent Effect” value was -3.878%.

`CN(Cc1cccnc1)C1COC2(CCN(Cc3nccs3)CC2)C1.O=C(O)C(F)(F)F.O=C(O)C(F)(F)F.O=C(O)C(F)(F)F` (stereo unspecified): under “30.3 µM, […]”, the “Percent Effect” value is -7.601%. Turning to `Cc1cc(CN2CCC(c3nccn3C(C)C)CC2)ccc1F`, the “Percent Effect” value (30 µM, 30.03 µM) was -24.52%. Still for that read-out and setting: as for `Cc1cccnc1NCCNC(=O)c1cnc(-c2ccccn2)nc1O`, the figure is 99.84%; as for `COCCNC(=O)[C@H]1CN(Cc2csc(C)n2)C[C@H]2OCC[C@@H]12.O=C(O)C(F)(F)F.O=C(O)C(F)(F)F`, -11.19%.

For `Cc1cccc(N2CCC3(CCCN(C(=O)c4cccnc4)C3)CC2)n1.O=C(O)C(F)(F)F.O=C(O)C(F)(F)F`, where the note is “30 µM, 30.03 µM”, the “Percent Effect” value stood at -24.82%. Regarding `Cc1oc(-c2cc(F)cc(F)c2)nc1CN1C[C@@H](C)NC[C@@H]1C`, for the setting “30.3 µM, […]”, the “Percent Effect” value is reported as 16.81%.

As to `N#Cc1cn(C2CC2)c(=O)n(Cc2cc(-c3cccs3)on2)c1=O`, the “Percent Effect” value (30.3 µM, […]) is on record as -130.2%. Same read-out and setting: as for `O=C(c1ccncc1)N1CCC(Oc2cccc(C(F)(F)F)c2)CC1`, the figure is 37.18%.

Take `COc1cccc(S(=O)(=O)Cc2noc(CC(C)C)n2)c1`: the “Percent Effect” value (30.3 µM, […]) is reported as 1.682%. `O=C1N[C@H]2OCCC[C@H]2[C@H](c2ccccc2)N1`: the “Percent Effect” value (30 µM, 30.03 µM) worked out at -11.46%. For the compound `Cl.Clc1ccc(-c2ccc(C3CNCCO3)nc2)cc1` (stereo unspecified), the “Percent Effect” value (30.3 µM, […]) was determined as 98.64%. Still for that read-out and setting: as for `COCCNC(=O)[C@H]1C[C@@H]2CCN(c3ncccn3)C[C@H]2O1.O=C(O)C(F)(F)F`, the figure is -89.35%; as for `CCN1CCN2CCCN(S(=O)(=O)c3ccc(S(C)(=O)=O)cc3)C2C1=O` (stereo unspecified), 30.28%; as for `Cl.O=c1c2sccc2nc2n1CCN(Cc1ccc(F)c(F)c1)CC2`, 15.73%. On to `COc1ccccc1CC1CCCN(CCC(N)=O)C1` (stereo unspecified), for which the “Percent Effect” value (30.3 µM, […]) amounted to 100.1%. Consider `CN(C)C(=O)N1CCC2(CC1)CCN(Cc1ccccn1)C2=O.O=C(O)C(F)(F)F`, for which, under “30 µM, 30.03 µM”, the “Percent Effect” value was 7.411%. As for `CCOC(=O)C1(Cc2ccccc2)CCCN(Cc2nccn2CC)C1` (stereo unspecified), under “30.3 µM, […]”, the “Percent Effect” value stood at 95.74%.

As to `Cc1ccc(CN2C[C@@H]3COC[C@@H](CC(=O)N4CCOCC4)[C@@H]3C2)s1.O=C(O)C(F)(F)F`, the “Percent Effect” value (30 µM, 30.03 µM) is -11.98%. As to `CC(C)c1n[nH]c(C2CN(C(=O)CCn3ccccc3=O)CCO2)n1` (stereo unspecified), under “30 µM, 30.03 µM”, the “Percent Effect” value worked out at 52.13%. On the same count and under the same terms, as for `O=C(NCc1cnn(-c2ccc(F)cc2F)c1)C1CCCO1` (stereo unspecified), the figure is 6.462%.

With `COc1ccc2c(c1)nc1n2[C@@H](CNC(=O)c2ccccn2)COC1`, under “30 µM, 30.03 µM”, the “Percent Effect” value worked out at -12.62%. The same measure, in the same setting: as for `Cc1ccc(N2CCC3(CCN(C(=O)c4ccsc4)CC3)CC2)nn1`, the figure is 20.14%; as for `CNC(=O)C1CCN(Cc2nc(-c3ccc(SC)cc3)oc2C)C1` (stereo unspecified), 5.239%. Take `CCc1cc(CNC(=O)c2cc(NC(=O)C(C)C)ccc2Cl)[nH]n1`: the “Percent Effect” value (30.3 µM, […]) is given as 61.59%.

For the compound `O=C(O)C(F)(F)F.O=C(O)C(F)(F)F.O=C(c1n[nH]c2c1CN(C1CCOC1)CC2)N1CCCC1` (stereo unspecified), the “Percent Effect” value (30.3 µM, […]) was 8.032%. For the compound `Cc1cc(C)c2cc(CNCc3ccc(C)o3)c3nn(C)c(=O)n3c2c1`, the “Percent Effect” value (30.3 µM, […]) was -8.702%. For the compound `O=C(O)C(F)(F)F.O=C([C@@H]1CCO[C@@H]2CCN(CC3CCOCC3)C[C@H]21)N1CCCO1`, the “Percent Effect” value (30 µM, 30.03 µM) is on record as -11.19%.

`CN(C)c1nc(N)nc(CN2CCCC2c2ccsc2)n1` (stereo unspecified): where the note is “30 µM, 30.03 µM”, the “Percent Effect” value is recorded as -20.26%.

On to `CCOC(=O)C1CCCCN1Cc1c[nH]nc1-c1ccc(F)cc1F` (stereo unspecified), for which, where the note is “30.3 µM, […]”, the “Percent Effect” value was -2.201%. As for `COCC(=O)NC[C@]12COC[C@H]1CN(Cc1ccc3c(c1)OCO3)C2.O=C(O)C(F)(F)F`, the “Percent Effect” value (30.3 µM, […]) is 5.113%. For `Cc1cc(S(=O)(=O)N(CC(N)=O)CC(C)C)ccc1Br`, the “Percent Effect” value (30.3 µM, […]) was 1.83%.

Consider `Cc1cc(N(C)CCN(C)C)n2nc(C)cc2n1`, for which the “Percent Effect” value (30 µM, 30.03 µM) is reported as -1.745%. For `CCOC(=O)C1CCCCN1Cc1c[nH]nc1-c1cc2ccccc2o1` (stereo unspecified), where the note is “30.3 µM, […]”, the “Percent Effect” value is listed as 58.53%. Same read-out and setting: as for `Cc1c[nH]nc1C1CCCN1Cc1ccncc1` (stereo unspecified), the figure is -23.61%.

On to `CC(C)C(=O)N1CC[C@H]2N(C)CC[C@@]2(C(=O)Nc2cccnc2)CC1.O=C(O)C(F)(F)F.O=C(O)C(F)(F)F`, for which the “Percent Effect” value (30.3 µM, […]) is recorded as -93.75%. For the compound `Cc1nc(CN2C(=O)C[C@@H]3[C@@H]2CCN3S(C)(=O)=O)cs1`, the “Percent Effect” value (30 µM, 30.03 µM) was -13.69%.

`Cc1ccc(S(=O)(=O)Nc2ccc(=O)n(C)c2)c(Br)c1`: the “Percent Effect” value (30.3 µM, […]) is listed as -36.73%. For the compound `Cl.OC1CCN(c2cncc(CCC3CCCN3)n2)CC1` (stereo unspecified), the “Percent Effect” value (30.3 µM, […]) is -6.285%. On the same count and under the same terms, as for `Cc1cc(CN2CCC(CNS(=O)(=O)c3ccccc3F)CC2)c(C)o1`, the figure is 3.502%.

Regarding `CN(CCO)CC1COCCN1C(=O)CCC1CCCC1.O=CO` (stereo unspecified), the “Percent Effect” value (30 µM, 30.03 µM) was -33.47%.

Turning to `Cc1nn(C)c2nc(-c3ccccn3)nc(NC[C@@H]3CCCO3)c12`, the “Percent Effect” value (30 µM, 30.03 µM) was -82.13%.

As for `O=C1CC(N(C(=O)Cc2csc(-c3ccccc3)n2)C2CC2)C(=O)N1` (stereo unspecified), the “Percent Effect” value (30 µM, 30.03 µM) stood at 106%. Still for that read-out and setting: as for `COC(=O)[C@H](CCSC)NC(=O)Cc1c(C)nn(-c2ccccc2)c1C`, the figure is 101%.

In the case of `CN(c1ncnc2ccccc12)C1CCCN(c2cccnn2)C1` (stereo unspecified), the “Percent Effect” value (30.3 µM, […]) is on record as -20.2%.

Regarding `O=C(Nc1cc(CCC2CCN(CCO)CC2)ccn1)c1ccccn1`, the “Percent Effect” value (30.3 µM, […]) was 100.1%. Still for that read-out and setting: as for `Fc1cccc(N2CCCC3(CN(Cc4nccs4)CCO3)C2)c1.O=C(O)C(F)(F)F.O=C(O)C(F)(F)F` (stereo unspecified), the figure is 9.59%; as for `Cc1nc(C2(O)CCCNCC2)sc1CCOc1ccccc1.Cl` (stereo unspecified), 41.97%. Consider `CC(C)CN(Cc1nc2c(cnn2C)c(=O)[nH]1)CC(C)C`, for which the “Percent Effect” value (30.3 µM, […]) was 3.745%. As to `Cl.Clc1ccccc1OCCc1cc(C2CCNC2)n[nH]1` (stereo unspecified), the “Percent Effect” value (30.3 µM, […]) is on record as -6.852%.

Consider `COc1ccc(-c2ccc(C3CNCCO3)nc2)cc1.Cl` (stereo unspecified), for which the “Percent Effect” value (30.3 µM, […]) turned out to be -17.4%. Same read-out and setting: as for `Cl.Cn1ccnc1CNC(=O)c1cncc(C2CCNCC2)n1`, the figure is -8.849%; as for `CCOC(=O)N1CCc2ccccc2C12CCNCC2.Cl`, -45.47%. On the same count and under the same terms, as for `CCN1CCN2CCCN(S(=O)(=O)c3cccc(F)c3)C2C1=O` (stereo unspecified), the figure is 65.65%; as for `COc1ccccc1CC1CCCN(CCN2CCOC2=O)C1` (stereo unspecified), 99.68%.
